Compounds with a hit are over-represented: about 10% of the library has one in this group of screens.
JMJD2A Tudor inh: inhibitors of human JMJD2A Tudor domain | Potency, µM (series often up to 114 µM), without a hit: top-dose activity change, negative = inhibition, usual class: inhibitors | 390,000 compounds, 4.4% hits | O75164 | AlphaScreen JMJD2A-Tudor / H3K4me3 peptide binding; also: potency is read from the fitted curve at half-maximal effect; % is scaled to controls: 0 for no effect and ±100 for the full control effect; nearly all actives have a fitted effect of over 50% in size
CtBP-E1A inh: blocks the CtBP interaction with E1A; AID 651724; 340,000 compounds, 0.49% hits; AlphaScreen GST-E1A/His-CtBP binding, 1536-well; hits give low values; activity change, % (test concentration not listed); in the data active = activity change below about -65%; inconclusive = mostly about -30% to -63%; also: % is scaled to controls: 0 for no effect and ±100 for the full control effect
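Protein mix (5X: 125 nM each GST-E1A, His-CtBP) was incubated with pinned compound 2 h at 37 deg C in dark, in 50 mM Tris pH 8.0 buffer with 300 mM NaCl. Glutathione donor and nickel acceptor beads followed; AlphaScreen signal read after 1 h.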
G9a inh: inhibitors of human histone lysine methyltransferase G9a | Q96KQ7 | G9a H3K9 monomethylation, AlphaScreen, 2 h | Potency, µM (titrated, usually from 102 µM), inactives show at the top dose activity, negative = inhibition, hits mostly inhibitors | 350,000 compounds, 8.8% hits | AID 504332; also: potency is read from the fitted curve at half-maximal effect; % is scaled to controls: 0 for no effect and ±100 for the full control effect; nearly all actives have a fitted effect of over 75% in size
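G9a (20 nM) was preincubated 15 min with compound, then reacted 2 h at room temperature with 500 nM biotin-H3K9 peptide and 20 µM SAM. Monomethyl-H3K9 detected by AlphaScreen using anti-H3K9me1 antibody.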
BAZ2B block: BAZ2B (human) inhibition. Q9UIF8. AlphaScreen BAZ2B-H3K14Ac peptide displacement. Potency, µM (top dose mostly 114 µM), for the others: at the top dose activity change, negative = inhibition, actives largely listed as inhibitors. 360,000 compounds, 4.4% hits. AID 504333; also: potency is read from the fitted curve at half-maximal effect; % is scaled to controls: 0 for no effect and ±100 for the full control effect; nearly all actives have a fitted effect of over 60% in size
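In this displacement format the biotinylated H3(5-23) peptide acetylated at Lys14 serves as ligand at 50 nM, with BAZ2B at 50 nM in PBS pH 7.4 containing 0.01% Tween-20. Donor and acceptor beads are 10 ug/mL final.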
Six1-Eya2 inh: inhibitors of human Six1/Eya2 interaction; AID 651725; 360,000 compounds, 0.56% hits; AlphaScreen GST-Six1/His-Eya2 binding, biochemical; hits give low values; activity change, % (concentration not given with the values); Q15475+O00167; in the data active = activity change below about -65%; inconclusive = mostly about -30% to -63%; also: % is scaled to controls: 0 for no effect and ±100 for the full control effect
Target sequence (O00167 whole entry, looked up): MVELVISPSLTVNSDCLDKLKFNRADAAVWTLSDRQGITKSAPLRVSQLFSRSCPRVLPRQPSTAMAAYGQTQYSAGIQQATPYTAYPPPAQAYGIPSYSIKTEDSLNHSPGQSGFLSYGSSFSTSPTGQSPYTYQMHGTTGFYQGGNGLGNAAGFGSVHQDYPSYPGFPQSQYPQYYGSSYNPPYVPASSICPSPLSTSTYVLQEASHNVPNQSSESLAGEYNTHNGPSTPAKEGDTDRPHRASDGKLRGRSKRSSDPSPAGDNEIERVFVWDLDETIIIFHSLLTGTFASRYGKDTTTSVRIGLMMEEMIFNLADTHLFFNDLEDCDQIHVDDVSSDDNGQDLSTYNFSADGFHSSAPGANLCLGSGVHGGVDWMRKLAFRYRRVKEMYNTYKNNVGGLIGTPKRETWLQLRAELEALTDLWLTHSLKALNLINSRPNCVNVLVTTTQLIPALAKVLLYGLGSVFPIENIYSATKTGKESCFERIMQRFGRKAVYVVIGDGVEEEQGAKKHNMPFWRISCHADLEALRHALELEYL
Target sequence (Q15475 whole entry, looked up): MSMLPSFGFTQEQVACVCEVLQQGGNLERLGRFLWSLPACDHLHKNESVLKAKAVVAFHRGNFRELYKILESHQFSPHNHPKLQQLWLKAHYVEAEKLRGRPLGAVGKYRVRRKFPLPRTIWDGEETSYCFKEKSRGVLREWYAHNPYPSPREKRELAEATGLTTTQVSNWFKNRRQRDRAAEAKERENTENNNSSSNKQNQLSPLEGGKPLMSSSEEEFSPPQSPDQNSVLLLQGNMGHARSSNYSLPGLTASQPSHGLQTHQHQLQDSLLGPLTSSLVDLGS
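AlphaScreen luminescence read after one hour at 37 °C in darkness. Pin-transferred compounds met GST-Six1 and His-Eya2 protein (5X stock 250 nM/500 nM) plus glutathione donor and Ni-chelate acceptor beads (5X, 50 ug/mL).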
HP1b chromo inh: HP1-beta chromodomain-methylated histone interaction inhibition | P83916 | AlphaScreen HP1-beta / biotin-H3K9me3 peptide binding | Potency, µM (titrated, usually from 114 µM), inactives show at the top dose activity change, negative = inhibition, hits mostly inhibitors | 390,000 compounds, 0.56% hits | AID 540317; also: potency is read from the fitted curve at half-maximal effect; nearly all actives have a fitted effect of over 70% in size
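Compound inhibition of the preformed complex between 50 nM HP1-beta and 50 nM biotinylated H3K9me3 peptide was read by AlphaScreen. Buffer was PBS pH 7.4 with 0.01% Tween-20. Incubations ran 30 min at room temperature, with 10 ug/mL donor/acceptor beads.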
* hit, by the source's call; ? = inconclusive; · = no result given; [ ] = another dose, or the depositor's remark. Unless noted, calls follow the shape of the dose curve; as a rule, active = well fitted inhibition curve with a large enough effect; inconclusive = small, poorly fitted or top-dose-only effect; inactive = no such curve, though single readings can be large or run the other way.

SMILES	JMJD2A Tudor inh	CtBP-E1A inh	G9a inh	BAZ2B block	Six1-Eya2 inh	HP1b chromo inh
O=C(CSc1nc2ccsc2c(=O)n1CC1CCC(C(=O)O)CC1)c1ccc(Cl)cc1 (stereo not drawn)	79µM*	13	56µM*	·	-27	-19%
O=[N+]([O-])c1ccc(Sc2cccc3cccnc23)cc1	?	-17	-5%	-36%	-18	-6%
Cc1ccc(-c2cn3c(n2)sc2cc(C(=O)NCCCc4ccccc4)ccc23)c(C)c1	90%	·	98%[59 µM]	63%	·	148%
COc1cc2c(cc1OC)C(c1ccccc1O)N(C1CC(=O)N(c3ccccc3)C1=O)CC2 (stereo not drawn)	-10%	-10	8.9µM*	-29%	-9	16%
C/C(=N\NC(=O)c1c[nH]c2ccccc12)c1ccc(C)o1	-18%	-86*	-6%	-8%	-79*	39%
Cc1cccc(C)c1OCC(=O)N(Cc1ccccc1F)C1CCS(=O)(=O)C1 (stereo not drawn)	-9%	·	-36%[59 µM]	-2%	·	16%
Cc1cccc(NC(=O)CSc2nc(=O)n(Cc3ccccn3)c3c2CCC3)c1C	-3%	·	9%[59 µM]	-4%	·	9%
Cc1cc(C(=O)O)ccc1-c1ccc(/C=N/n2cnnc2)o1	2%	4	56µM*	1%	6	33%
Cc1cccc(NC(=O)CSc2nc(-c3ccco3)nc3cc(=O)[nH]n23)c1	-20%	·	14%[12.7 µM]	79µM*	·	27%
C=CCn1c(O)c(N=NC(=O)CNC(=O)/C=C/c2ccco2)c2ccccc21	?	-6	50µM*	?	-12	-11%
CCCNC(=O)c1ccc(N2CCC3(CC2)CC(c2ccccc2)=NO3)c(NC(=O)c2cccc(OC)c2)c1	56µM*	-26	45µM*	?	1	23%
O=C1c2ccccc2C(=O)N1CC(O)Cn1nnc2ccccc21 (stereo not drawn)	-8%	3	10%[59 µM]	-4%	3	32%
CN(C)/C=C1\C(=O)ON=C1c1ccccc1	-8%	2	?	-2%	12	23%
O=C(NCCc1ccccc1)c1c2c(nc3ccccc13)C(=O)N(C1CCCCC1)C2	-20%	·	2%[59 µM]	-17%	·	37%
O=C(CNC(=O)C1CCCCC1)Nc1cc(Cl)ccc1Cl	-12%	8	1%[59 µM]	2%	8	24%
CC(Sc1ccc2nnc(-c3ccc(F)cc3)n2n1)C(=O)O (stereo not drawn)	?	-14	3.5µM*	-11%	5	-16%
Cc1ccccc1NC(=O)c1sc2nc3c(cc2c1N)CN(Cc1ccccc1)CC3	0%	·	?	-9%	·	45%
CCOc1ccc(CNC(=O)CCS(=O)(=O)c2cc3c4c(c2)CCN4C(=O)CC3)cc1	-9%	·	1%[59 µM]	-2%	·	9%
C/C(=N\Nc1ccc(F)cc1F)c1ccc(N2CCOCC2)cc1	?	-8	7.9µM*	-37%	-8	-10%
Cc1cc(C(=O)Nc2nc(-c3ccccn3)cs2)ccc1[N+](=O)[O-]	-29%	-14	40µM*	28µM*	-71*	11%
CCN(CC)CCN1C(=O)C(=O)/C(=C(/O)c2c(C)[nH]c(C(=O)OC)c2C)C1c1cccc(OC)c1 (stereo not drawn)	?	-12	?	?	3	11%
CN(C)c1ccc(NS(=O)(=O)c2ccc(-c3csnn3)cc2)cc1	50µM*	?	40µM*	56µM*	?	?
COc1cc(C(C)=O)ccc1OC(=O)c1cc2cccc(OC)c2oc1=O	-9%	4	35µM*	-30%	-1	36%
C=CCc1c(C)nc2nc(SCC(=O)Nc3ccccc3CC)nn2c1C	-4%	·	-1%[59 µM]	3%	·	39%
CCOC(=O)C1(CC)CC(CSc2nc3ccccc3[nH]2)OC1=O (stereo not drawn)	89µM*	0	-9%[12.7 µM]	?	9	14%
N=C(N)SCc1nc2ccccn2c1Br	-11%	-16	-5%[59 µM]	-5%	-12	12%

Source: PubChem BioAssay
